# Assay results from paper PMC4081100, “A DNA-binding-site landscape and regulatory network analysis for NAC transcription factors in Arabidopsis thaliana”.
# Columns and labels:
# Assay in all cases: universal protein binding microarray (PBM); transcription factors of Arabidopsis thaliana; high values mean tight binding
# Settings in all cases: protein: recombinant; tags: GST; chain copies: 2; dsDNA, one strand shown
# [1] = target: T1, GST-ANAC092(1-176) (Arabidopsis thaliana, UniProt Q9FKA0 1-176)
# T1 sequence: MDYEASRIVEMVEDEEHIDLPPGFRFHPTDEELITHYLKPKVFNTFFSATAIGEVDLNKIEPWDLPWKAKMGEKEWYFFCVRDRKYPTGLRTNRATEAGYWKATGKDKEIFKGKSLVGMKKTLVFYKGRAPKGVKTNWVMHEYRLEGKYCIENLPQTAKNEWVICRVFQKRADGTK
# In short: (§1)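 Protein amounts were determined by A280 or anti-GST western blot after glutathione–Sepharose 4B purification of GST-tagged proteins induced in cells, with zinc acetate included for zinc-finger proteins. Duplicate runs at 200 to 500 nM final were done on custom all-10-mer Agilent 4 × 180K arrays made double-stranded by primer extension. The normalised enrichment score (E-score) over gapped and ungapped 8-mers is the measure of binding.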
# [2] = target: T2, GST-ANAC019 NAC domain (Arabidopsis thaliana, UniProt Q9C932 14-162)
# T2 sequence: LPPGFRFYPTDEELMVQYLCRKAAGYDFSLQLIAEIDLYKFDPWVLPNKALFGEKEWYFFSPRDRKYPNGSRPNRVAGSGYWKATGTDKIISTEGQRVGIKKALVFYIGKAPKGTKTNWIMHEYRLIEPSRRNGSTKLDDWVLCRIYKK
# In short: as §1
# [3] = target: T3, GST-ANAC055(1-171) (Arabidopsis thaliana, UniProt Q9LDY8 1-171)
# T3 sequence: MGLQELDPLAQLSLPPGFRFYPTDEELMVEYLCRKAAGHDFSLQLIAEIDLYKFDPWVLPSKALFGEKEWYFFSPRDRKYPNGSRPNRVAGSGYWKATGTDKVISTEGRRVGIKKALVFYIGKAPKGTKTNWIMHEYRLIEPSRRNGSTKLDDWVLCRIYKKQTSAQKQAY
# In short: as §1
# [4] = target: T4, GST-ATAF1 NAC domain (Arabidopsis thaliana, UniProt Q39013 7-158)
# T4 sequence: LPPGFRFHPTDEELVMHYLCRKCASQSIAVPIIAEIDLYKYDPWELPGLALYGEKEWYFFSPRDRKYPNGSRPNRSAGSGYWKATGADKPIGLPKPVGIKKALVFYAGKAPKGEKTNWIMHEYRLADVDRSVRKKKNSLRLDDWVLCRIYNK
# In short: as §1
# [5] = target: T5, GST-ANAC092(1-285) full length (Arabidopsis thaliana, UniProt Q9FKA0 1-285)
# T5 sequence: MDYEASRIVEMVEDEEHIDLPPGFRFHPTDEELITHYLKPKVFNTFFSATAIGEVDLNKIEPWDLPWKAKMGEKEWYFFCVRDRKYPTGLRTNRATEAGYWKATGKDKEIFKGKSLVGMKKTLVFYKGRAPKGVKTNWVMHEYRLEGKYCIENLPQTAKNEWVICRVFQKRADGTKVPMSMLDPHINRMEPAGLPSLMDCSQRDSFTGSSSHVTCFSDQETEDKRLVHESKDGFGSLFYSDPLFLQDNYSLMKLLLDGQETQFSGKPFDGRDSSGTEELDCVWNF
# In short: as §1
# [6] = target: T6, GST-NAP(1-166) (Arabidopsis thaliana, UniProt O49255 1-166)
# T6 sequence: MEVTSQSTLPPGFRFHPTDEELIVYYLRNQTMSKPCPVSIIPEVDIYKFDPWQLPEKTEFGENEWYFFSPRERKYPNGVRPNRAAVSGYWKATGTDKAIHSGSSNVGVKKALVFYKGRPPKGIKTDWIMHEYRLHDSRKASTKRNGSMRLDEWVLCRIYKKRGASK
# In short: as §1
# [7] = target: T7, GST-NST2(1-184) (Arabidopsis thaliana, UniProt Q9M274 1-184)
# T7 sequence: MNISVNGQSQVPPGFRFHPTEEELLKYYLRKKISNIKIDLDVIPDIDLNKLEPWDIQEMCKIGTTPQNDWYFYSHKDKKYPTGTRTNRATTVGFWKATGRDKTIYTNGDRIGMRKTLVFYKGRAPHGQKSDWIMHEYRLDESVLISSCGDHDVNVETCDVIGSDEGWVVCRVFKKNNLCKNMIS
# In short: as §1
# [8] = target: T8, GST-SND1(1-203) (Arabidopsis thaliana, UniProt Q9LPI7 1-203)
# T8 sequence: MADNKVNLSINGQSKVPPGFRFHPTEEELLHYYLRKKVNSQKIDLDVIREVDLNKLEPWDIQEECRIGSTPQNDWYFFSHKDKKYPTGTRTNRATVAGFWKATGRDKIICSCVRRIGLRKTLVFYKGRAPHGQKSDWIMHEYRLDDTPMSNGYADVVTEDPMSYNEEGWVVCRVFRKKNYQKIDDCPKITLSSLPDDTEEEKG
# In short: as §1
# [9] = target: T9, GST-VND3 NAC domain (Arabidopsis thaliana, UniProt Q9FH59 12-162)
# T9 sequence: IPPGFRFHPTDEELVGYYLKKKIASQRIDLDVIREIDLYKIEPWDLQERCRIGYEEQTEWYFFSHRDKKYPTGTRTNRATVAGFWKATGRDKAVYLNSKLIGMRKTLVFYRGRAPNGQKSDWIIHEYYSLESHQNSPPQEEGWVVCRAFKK
# In short: as §1
# [10] = target: T10, GST-VND7 NAC domain (Arabidopsis thaliana, UniProt Q9C8W9 9-158)
# T10 sequence: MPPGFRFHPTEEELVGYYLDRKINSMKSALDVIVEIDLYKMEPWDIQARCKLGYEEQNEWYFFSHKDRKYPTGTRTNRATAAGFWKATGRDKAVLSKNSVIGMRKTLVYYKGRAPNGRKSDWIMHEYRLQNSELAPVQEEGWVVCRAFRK
# In short: as §1
# [11] = target: T11, GST-NTL8 NAC domain (Arabidopsis thaliana, UniProt Q9XIN7 14-156)
# T11 sequence: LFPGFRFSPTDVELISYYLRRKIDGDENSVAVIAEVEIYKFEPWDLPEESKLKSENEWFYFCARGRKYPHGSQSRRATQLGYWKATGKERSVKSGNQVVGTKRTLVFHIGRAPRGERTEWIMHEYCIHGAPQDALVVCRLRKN
# In short: as §1
Sequence,binding signal [1] [E-score],binding signal [2] [E-score],binding signal [3] [E-score],binding signal [4] [E-score],binding signal [5] [E-score],binding signal [6] [E-score],binding signal [7] [E-score],binding signal [8] [E-score],binding signal [9] [E-score],binding signal [10] [E-score],binding signal [11] [E-score]
ACGGAACA,0.224,0.418,0.418,0.304,0.289,0.336,0.166,0.217,0.352,0.409,
GTTACGCA,0.338,0.301,0.189,0.2,0.363,0.263,0.219,0.422,0.317,0.215,
ACGCAAGC,0.466,0.35,0.295,0.148,0.478,0.294,0.299,0.417,0.344,0.332,
CGTACACG,0.337,0.221,0.287,0.278,0.403,0.288,0.0623,0.0837,0.317,0.3,
GGACGCAA,0.411,0.155,0.0669,0.0919,0.437,0.303,0.107,0.25,0.0908,0.0578,
TATACGCA,0.311,0.232,0.32,0.231,0.4,0.25,0.243,0.298,0.29,0.102,
CACGCCAC,0.481,0.33,0.268,0.293,0.488,0.292,0.298,0.386,0.168,0.271,
CTAACGTA,0.323,0.0668,0.216,0.29,0.391,0.173,0.277,0.426,0.25,0.165,
GTACGCCA,0.379,0.139,0.153,0.121,0.45,0.0526,0.225,0.398,0.07,0.114,
ATAACGTG,0.446,0.0978,0.143,0.142,0.447,0.165,0.221,0.299,0.191,0.109,
ACACGTAA,0.481,0.477,0.469,0.439,0.481,0.465,0.316,0.288,0.461,0.476,
ACGTCACC,0.452,0.308,0.32,0.311,0.463,0.356,0.237,0.408,0.239,0.28,
AACACGCA,0.469,0.415,0.345,0.315,0.477,0.386,0.263,0.335,0.346,0.34,
ACACGTAT,0.289,0.406,0.342,0.312,0.369,0.387,0.19,0.139,0.38,0.381,
AGCGTGTC,0.398,0.206,0.174,0.165,0.432,0.0924,0.107,0.131,0.156,0.208,
CTACGCAA,0.427,0.316,0.207,0.267,0.447,0.196,0.364,0.488,0.365,0.349,0.126
AACACGTT,0.375,0.262,0.284,0.228,0.426,0.259,0.222,0.202,0.281,0.203,0.132
ACGCAACG,0.46,0.327,0.23,0.27,0.463,0.387,0.3,0.461,0.278,0.316,0.113
CGTACGCA,0.392,0.359,0.328,0.291,0.433,0.365,0.24,0.32,0.378,0.341,0.0905
CACGCAAC,0.496,0.486,0.463,0.437,0.498,0.489,0.444,0.482,0.476,0.484,0.181
ACGGCAAT,0.298,0.409,0.375,0.283,0.366,0.236,0.286,0.226,0.3,0.317,0.188
ATTACGCA,0.35,0.168,0.276,0.206,0.37,0.282,0.292,0.431,0.265,0.253,
CACGTAAC,0.466,0.479,0.452,0.436,0.467,0.468,0.279,0.321,0.44,0.47,0.242
ACGGCACT,0.331,0.467,0.449,0.454,0.393,0.425,0.187,0.174,0.402,0.453,0.0691
TCACGTAA,0.443,0.47,0.424,0.324,0.445,0.405,0.269,0.326,0.441,0.44,0.209
ACGTTACC,0.458,0.263,0.197,0.195,0.467,0.218,0.331,0.462,0.249,0.176,0.384
GCACGGAA,0.388,0.472,0.457,0.357,0.413,0.437,0.2,0.156,0.402,0.453,0.193
ATTGCGTA,0.482,0.375,0.333,0.32,0.485,0.423,0.409,0.491,0.444,0.453,0.0931
AAATACGT,0.196,0.226,0.244,0.346,0.35,0.29,0.209,0.21,0.408,0.263,0.101
